Results published in PubChem BioAssay AID1159580 (chemical genetic matrix, 2015).
Several values for one entry are separate records, joined by “and”; a condition that tells them apart may be missing. Identical values can stand only once. Screen size: about 5,500 compounds; about 2,000 (36%) were called active. About 18% were inconclusive and are not listed. Rule as the data show it: active = normalized growth mostly below about 0.91 (no sharp cut-off); inconclusive = no clear call, values can overlap the other calls; inactive = mostly above about 0.92. This is one part of the list.

Experiment: chemical genetic growth profiling, strain panel (AID 1159580);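 also: tested at 20 µM; growth read once vehicle control cultures reached saturation at 30 °C; 1 = growth at the plate median or of vehicle wells; lower values mean less growth of the strain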
Settings: S. cerevisiae deletion strains, growth OD

Measured: normalized growth

CCn1nc(C(=O)O)c(=O)c2cc3c(cc21)OCO3
inactive: locus YAL013W, strain DEP1, stronger effect = lower value 1.01 | locus YAL021C, strain ccr4, stronger effect = lower value 1 | locus YAL026C, strain drs2, stronger effect = lower value 0.999 | locus YAL030W, strain snc1, stronger effect = lower value 1.01 | locus YAL040C, strain CLN3, stronger effect = lower value 0.955 | locus YBL061C, strain skt5, stronger effect = lower value 1.02 | locus YBR009C, strain hhf1, stronger effect = lower value 0.989 | locus YBR021W, strain FUR4, stronger effect = lower value 1.03 | locus YBR023C, strain chs3, stronger effect = lower value 1.03 | locus YBR171W, strain sec66, stronger effect = lower value 1 | locus YBR229C, strain ROT2, stronger effect = lower value 1.01 | locus YBR231C, strain swc5, stronger effect = lower value 1.03 | locus YBR279W, strain paf1, stronger effect = lower value 1 | locus YCL011C, strain gbp2, stronger effect = lower value 0.987 | locus YCL016C, strain dcc1, stronger effect = lower value 0.99 | locus YCL029C, strain bik1, stronger effect = lower value 1.01 | locus YCL069W, strain vba3, stronger effect = lower value 1.01 | locus YCR088W, strain abp1, stronger effect = lower value 1 | locus YDL005C, strain med2, stronger effect = lower value 0.998 | locus YDL035C, strain GPR1, stronger effect = lower value 1 | locus YDL040C, strain nat1, stronger effect = lower value 1.01 | locus YDL074C, strain BRE1, stronger effect = lower value 1.04 | locus YDL101C, strain DUN1, stronger effect = lower value 1.01 | locus YDL134C, strain PPH21, stronger effect = lower value 1 | locus YDL185W, strain tfp1, stronger effect = lower value 1.03 | locus YDL192W, strain arf1, stronger effect = lower value 1.03 | locus YDR001C, strain nth1, stronger effect = lower value 0.996 | locus YDR069C, strain doa4, stronger effect = lower value 1.02 | locus YDR101C, strain arx1, stronger effect = lower value 0.992 | locus YDR137W, strain rgp1, stronger effect = lower value 0.949 | locus YDR150W, strain NUM1, stronger effect = lower value 1.01 | locus YDR159W, strain sac3, stronger effect = lower value 0.959 | locus YDR162C, strain NBP2, stronger effect = lower value 1.01 | locus YDR195W, strain ref2 1.01 | locus YDR297W, strain sur2, stronger effect = lower value 1.01 | locus YDR318W, strain mcm21, stronger effect = lower value 1.02 | locus YDR334W, strain swr1, stronger effect = lower value 1 | locus YDR335W, strain msn5, stronger effect = lower value 1.01 | locus YDR363W, strain ESC2, stronger effect = lower value 0.967 | locus YDR388W, stronger effect = lower value 1.02 | locus YDR392W, strain spt3, stronger effect = lower value 0.987 | locus YDR502C, strain sam2, stronger effect = lower value 1.02 | locus YEL003W, strain gim4, stronger effect = lower value 1.02 | locus YEL037C, strain rad23, stronger effect = lower value 1.01 | locus YEL061C, strain CIN8 (second series), stronger effect = lower value 1.01 | locus YEL061C, strain CIN8, stronger effect = lower value 1.01 | locus YER002W, strain NOP16, stronger effect = lower value 1.02 | locus YER015W, strain faa2, stronger effect = lower value 1.02 | locus YER016W, strain bim1, stronger effect = lower value 0.996 | locus YER110C, stronger effect = lower value 1.02 | locus YER111C, strain swi4, stronger effect = lower value 1 | locus YER155C, strain BEM2 (second series), stronger effect = lower value 1.06 | locus YER155C, strain BEM2, stronger effect = lower value 0.999 | locus YER167W, strain BCK2, stronger effect = lower value 0.993 | locus YFR010W, strain ubp6, stronger effect = lower value 1.03 | locus YGL078C, strain dbp3, stronger effect = lower value 1.01 | locus YGL086W, strain mad1, stronger effect = lower value 1 | locus YGL167C, strain pmr1, stronger effect = lower value 1.03 | locus YGL173C, strain kem1, stronger effect = lower value 1.01 | locus YGL227W, strain vid30, stronger effect = lower value 1.01 | locus YGL240W, strain doc1, stronger effect = lower value 1.03 | locus YGL248W, strain PDE1, stronger effect = lower value 1.03 | locus YGL253W, strain hxk2, stronger effect = lower value 1.01 | locus YGR078C, strain PAC10, stronger effect = lower value 1.02 and 1.01 | locus YGR135W, strain pre9, stronger effect = lower value 1.04 | locus YGR252W, strain gcn5, stronger effect = lower value 1.05 | locus YHR013C, strain ard1, stronger effect = lower value 1 | locus YHR027C, strain rpn1, stronger effect = lower value 1.01 | locus YHR030C, strain SLT2, stronger effect = lower value 1.01 and 0.999 | locus YHR079C, strain IRE1 (second series), stronger effect = lower value 1.01 | locus YHR079C, strain IRE1, stronger effect = lower value 0.999 | locus YHR094C, strain hxt1, stronger effect = lower value 1.01 | locus YHR129C, strain ARP1, stronger effect = lower value 1 | locus YHR142W, strain chs7, stronger effect = lower value 1.01 | locus YHR200W, strain rpn10, stronger effect = lower value 1.03 | locus YIL066C, strain RNR3, stronger effect = lower value 1.01 | locus YIL073C, strain SPO22, stronger effect = lower value 1.04 | locus YIL125W, strain kgd1, stronger effect = lower value 1.01 | locus YIR030C, strain dcg1, stronger effect = lower value 1.01 | locus YJL092W, strain hpr5, stronger effect = lower value 1.02 | locus YJL095W, strain BCK1 (second series), stronger effect = lower value 1.02 | locus YJL095W, strain BCK1, stronger effect = lower value 1.04 and 0.983 | locus YJL115W, strain asf1, stronger effect = lower value 1.01 | locus YJL129C, strain trk1, stronger effect = lower value 1.02 | locus YJL134W, strain LCB3, stronger effect = lower value 1.01 | locus YJL154C, strain vps35, stronger effect = lower value 1.02 | locus YJL164C, strain tpk1, stronger effect = lower value 1 | locus YJL166W, strain qcr8, stronger effect = lower value 1.05 | locus YJL168C, strain set2, stronger effect = lower value 1.02 | locus YJL187C, strain SWE1 (second series), stronger effect = lower value 1.03 | locus YJL187C, strain SWE1, stronger effect = lower value 1.02 | locus YJR043C, strain POL32, stronger effect = lower value 0.999 | locus YJR066W, strain TOR1, stronger effect = lower value 0.974 | locus YJR075W, strain HOC1, stronger effect = lower value 1.03 | locus YKL009W, strain mrt4, stronger effect = lower value 1.03 | locus YKL068W, stronger effect = lower value 0.999 | locus YKL085W, strain MDH1 (second series), stronger effect = lower value 1.03 | locus YKL085W, strain MDH1, stronger effect = lower value 1.03 | locus YKL160W, strain elf1, stronger effect = lower value 1.02 | locus YKR001C, strain vps1, stronger effect = lower value 1 | locus YKR026C, strain gcn3, stronger effect = lower value 0.993 | locus YKR091W, strain srl3, stronger effect = lower value 1.02 | locus YLL001W, strain dnm1, stronger effect = lower value 1.02 | locus YLL026W, stronger effect = lower value 1 | locus YLL041C, strain sdh2, stronger effect = lower value 1.01 | locus YLR027C, strain aat2, stronger effect = lower value 1 | locus YLR039C, strain RIC1, stronger effect = lower value 0.967 | locus YLR058C, strain SHM2, stronger effect = lower value 1.02 | locus YLR102C, strain apc9, stronger effect = lower value 1.01 | locus YLR113W, strain HOG1, stronger effect = lower value 1 | locus YLR221C, strain rsa3, stronger effect = lower value 1.02 | locus YLR258W, strain gsy2, stronger effect = lower value 1.01 | locus YLR262C, strain YPT6 (second series), stronger effect = lower value 0.964 | locus YLR262C, strain YPT6, stronger effect = lower value 0.978 | locus YLR268W, strain sec22, stronger effect = lower value 1.02 | locus YLR320W, strain mms22, stronger effect = lower value 1 | locus YLR330W, strain CHS5, stronger effect = lower value 1.01 | locus YLR342W, strain FKS1 (second series), stronger effect = lower value 1.01 | locus YLR342W, strain FKS1, stronger effect = lower value 1.02 | locus YLR357W, strain rsc2, stronger effect = lower value 1.02 | locus YLR370C, strain arc18, stronger effect = lower value 1.02 | locus YLR371W, strain rom2, stronger effect = lower value 1.01 | locus YLR384C, strain iki3, stronger effect = lower value 1.01 | locus YLR418C, strain cdc73, stronger effect = lower value 1.07 | locus YML016C, strain PPZ1, stronger effect = lower value 1.01 | locus YML032C, strain rad52, stronger effect = lower value 1.03 | locus YML120C, strain ndi1, stronger effect = lower value 1 | locus YML124C, strain tub3, stronger effect = lower value 1.02 | locus YMR058W, strain fet3, stronger effect = lower value 1.01 | locus YMR078C, strain ctf18, stronger effect = lower value 1.02 | locus YMR125W, strain sto1, stronger effect = lower value 1.02 | locus YMR129W, stronger effect = lower value 1.01 | locus YMR205C, strain PFK2, stronger effect = lower value 1.02 | locus YMR223W, strain ubp8, stronger effect = lower value 1.03 | locus YMR231W, strain pep5, stronger effect = lower value 1.01 | locus YMR307W, strain GAS1, stronger effect = lower value 1.06 | locus YNL067W, strain RPL9B, stronger effect = lower value 1.03 | locus YNL071W, strain lat1, stronger effect = lower value 1 | locus YNL153C, strain GIM3, stronger effect = lower value 1.02 | locus YNL175C, strain NOP13, stronger effect = lower value 0.997 | locus YNL183C, strain NPR1, stronger effect = lower value 0.928 | locus YNL197C, strain WHI3, stronger effect = lower value 0.994 | locus YNL209W, strain ssb2, stronger effect = lower value 1 | locus YNL224C, strain SQS1, stronger effect = lower value 0.99 | locus YNL233W, strain BNI4, stronger effect = lower value 1.02 | locus YNL248C, strain rpa49, stronger effect = lower value 0.952 | locus YNL250W, strain rad50, stronger effect = lower value 1.02 | locus YNL271C, strain bni1, stronger effect = lower value 1.02 | locus YNL298W, strain CLA4, stronger effect = lower value 1.02 | locus YNL307C, strain MCK1, stronger effect = lower value 1.03 | locus YNL322C, strain KRE1 (second series), stronger effect = lower value 1.01 | locus YNR049C, strain mso1, stronger effect = lower value 1.01 | locus YNR052C, strain pop2, stronger effect = lower value 1.01 | locus YOL012C, strain htz1 1.6 | locus YOL147C, strain pex11, stronger effect = lower value 1.01 | locus YOR001W, strain rrp6, stronger effect = lower value 1.03 | locus YOR061W, strain CKA2, stronger effect = lower value 1.01 | locus YOR069W, strain VPS5, stronger effect = lower value 1.01 | locus YOR070C, strain gyp1, stronger effect = lower value 1 | locus YOR080W, strain dia2, stronger effect = lower value 1.03 | locus YOR083W, strain WHI5 (second series), stronger effect = lower value 0.976 | locus YOR083W, strain WHI5, stronger effect = lower value 1.05 | locus YOR106W, strain vam3, stronger effect = lower value 1.02 | locus YOR136W, strain idh2, stronger effect = lower value 1.02 | locus YOR144C, strain elg1, stronger effect = lower value 1.01 | locus YOR184W, strain ser1, stronger effect = lower value 1.03 | locus YOR231W, strain MKK1, stronger effect = lower value 1 | locus YOR265W, strain rbl2, stronger effect = lower value 1 | locus YOR270C, strain vph1, stronger effect = lower value 1.02 | locus YOR290C, strain snf2, stronger effect = lower value 1 | locus YOR316C, strain cot1, stronger effect = lower value 1.02 | locus YPL051W, strain arl3, stronger effect = lower value 1.02 | locus YPL055C, strain LGE1, stronger effect = lower value 1.04 and 1.01 | locus YPL078C, strain atp4, stronger effect = lower value 1.03 | locus YPL106C, strain sse1, stronger effect = lower value 0.989 | locus YPL240C, strain hsp82, stronger effect = lower value 0.999 | locus YPL241C, strain CIN2, stronger effect = lower value 1.01 | locus YPL256C, strain CLN2, stronger effect = lower value 0.998 | locus YPR119W, strain clb2, stronger effect = lower value 1.02 | locus YPR141C, strain kar3, stronger effect = lower value 1.01 | locus YPR163C, strain tif3, stronger effect = lower value 1.02 | locus YPR167C, strain met16, stronger effect = lower value 1.01 | strain wtn01, stronger effect = lower value 1.02
